Drawing on PubChem BioAssay, this text covers composite z-score and z-score for five compounds.

Active and inactive are the calls of the source.

Assay [1] concerns Plasmodium falciparum Sir2 (PF13_0152, Sir2A). Kind of assay: Plasmodium falciparum Sir2A binding compounds – biochemical, small-molecule microarray, 635 nm fluorescence, primary screen (AID 1098).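 Further: score merges spot fluorescence intensity with its signal-to-noise ratio.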 The note with it: fluorescence 635 nm, higher = more signal.
Assay [2] can be described thus: probe aDKK1 binding to arrayed compounds – biochemical, biotinylated probe, 635/667 nm fluorescence, primary screen (AID 1099).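 Further: score merges 667nm spot fluorescence with signal to noise across triplicate slides.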 The note with it: small-molecule microarray, higher = more signal.
Assay [3] is described as follows: probe aCHRDL2 binding to arrayed compounds – biochemical, biotinylated probe, 635/667 nm fluorescence, primary screen (AID 1100). The note with it: small-molecule microarray, higher = more signal.
Assay [4] can be described thus: change in splice reporter luminescence, either direction, cell-based, HEK293, spliceosome inhibition project, primary screen (AID 1101).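 Further: HEK293 cells carrying a splicing-competent luciferase reporter gene; test concentration not given here.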 The note with it: HEK293 splicing luciferase reporter, 24 h, higher = more signal, called active from +8 up or from −8 down. Background: In a reporter assay the amount or activity of a reporter protein is the signal.
The target of assay [5] is Fibroblast growth factor 10 (Homo sapiens) (UniProt O15520). Kind of assay: compounds binding fibroblast growth factor 10 – biochemical, small-molecule microarray, 635 nm fluorescence, primary screen (AID 1102). The note with it: FGF10 binding, fluorescence 635 nm, higher = more signal.
Assay [6] has as its system glycogen synthase kinase-3 (GSK3A per assay name; protocol says GSK3B). Kind of assay: compounds binding glycogen synthase kinase-3 – biochemical, small-molecule microarray, 635 nm fluorescence, GSK3A, primary screen (AID 1103). Further: the record names both GSK3A and GSK3B. The note with it: fluorescence 635 nm, higher = more signal.
For assay [7], the target named is Epidermal growth factor receptor (Homo sapiens) (UniProt P00533). Kind of assay: compounds binding epidermal growth factor receptor – biochemical, small-molecule microarray, 635 nm fluorescence, primary screen (AID 1104).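 Further: score merges 667 nm emission intensity with spot signal to noise over triplicate slides.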 The note with it: EGFR binding, higher = more signal.
The target in assay [8] is Follistatin-related protein 3 (Homo sapiens) (UniProt O95633). Kind of assay: compounds binding follistatin-related protein 3 – biochemical, small-molecule microarray, 635 nm fluorescence, primary screen (AID 1105).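 Further: score merges emission near 667 nm and signal to noise per printed spot across three slides.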 The note with it: FSTL3 binding, higher = more signal.
Assay [9] deals with Dickkopf-related protein 1 (Homo sapiens) (UniProt O94907). Kind of assay: small molecules binding DKK1 protein – biochemical, small-molecule microarray, 635 nm fluorescence scan, primary screen (AID 1106).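 Further: score merges emission near 667 nm with signal to noise over three replicate slides.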 The note with it: higher = more signal.
The subject of assay [10] is Inhibin beta A chain (activin A). Kind of assay: small molecules binding activin A – biochemical, small-molecule microarray, 635 nm fluorescence scan, primary screen (AID 1107).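 Further: mouse activin A protein probed at 4.33 µg/mL on printed slides; score merges bound-protein fluorescence near 667 nm with spot signal-to-noise.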 The note with it: INHBA, higher = more signal.
Assay [11] deals with Human papillomavirus type 1a protein E7 (residues 44-93). Kind of assay: small molecules binding HPV E7 44-93 – biochemical, small-molecule microarray, residues 44-93, 635 nm fluorescence, primary screen (AID 1108).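 Further: E7 fragment applied at 1 µg/mL in TBST for 1 h at 4 C; score combines spot fluorescence with its signal to noise ratio.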 The note with it: fluorescence 635 nm, higher = more signal.
Assay [12] can be described thus: hepatitis C replication reporter changes, two-sided – Huh7 cells, luciferase reporter, HCV replication inhibitor project, primary screen (AID 1109).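 Further: huh7 hepatoma cells harbouring a luciferase neomycin HCV replicon reporter; luciferase luminescence as measure of HCV replicon replication; test concentration not given here.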 The note with it: Huh7 HCV replicon luciferase reporter, 48 h; higher = more signal.
Assay [13] has as its target Left-right determination factor 2 (Homo sapiens) (UniProt O00292). Kind of assay: small molecules binding LEFTY2 protein – biochemical, small-molecule microarray, 635 nm fluorescence scan, primary screen (AID 1110). The note with it: higher = more signal.
The target in assay [14] is Calmodulin-1 (Homo sapiens) (UniProt P0DP23). Kind of assay: small molecules binding calmodulin-1 with EGTA – biochemical, small-molecule microarray, Cy5-labelled CALM1, profiling panel (AID 1111).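 Further: labelled calmodulin applied in Tris saline Tween buffer holding calcium plus EGTA and DTT.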 The note with it: Cy5-CALM1 binding fluorescence, higher = more signal.
The target is the same in assay [15]. Kind of assay: small molecules binding Ca-loaded calmodulin-1 – biochemical, small-molecule microarray, Cy5-labelled CALM1, plus calcium, artefact control for SMM control-protein annotation, profiling panel (AID 1112).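 Further: score merges spot fluorescence with signal to noise from triplicate slides.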 The note with it: Cy5-CALM1 binding fluorescence, higher = more signal.
Assay [16] is described as follows: probe aWnt5a binding to arrayed compounds – biochemical, biotinylated probe, 635/667 nm fluorescence, primary screen (AID 1113).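 Further: score merges 667 nm fluorescence intensity with signal-to-noise per printed feature.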 The note with it: small-molecule microarray, higher = more signal.
A short description of assay [17]: probe aShh binding to arrayed compounds – biochemical, biotinylated probe, 635/667 nm fluorescence, primary screen (AID 1114).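 Further: probe is biotin-labelled aShh protein from a stem cell growth factor screen; measures binding of labelled protein to compounds printed on the slide; score merges feature fluorescence at 667 nm with signal-to-noise.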 The note with it: small-molecule microarray, higher = more signal.
Assay [18] can be described thus: probe aNog binding to arrayed compounds – biochemical, biotinylated probe, 635/667 nm fluorescence, primary screen (AID 1115).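 Further: probe is biotinylated aNog protein used at 0.15 µg/mL for 1 h at 4 C; z-score combines 667 nm fluorescence of each spot with its signal to noise.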 The note with it: small-molecule microarray, higher = more signal.
Assay [19] deals with Torsin-1A-interacting protein 1 (Homo sapiens) (UniProt Q5JTV8). Kind of assay: compound microarray binding of lysate hLAP1 – cell lysate, small-molecule microarray, COS7 lysate, 635/667 nm fluorescence, primary screen (AID 1116). The note with it: 635 nm fluorescence, higher = more signal.
In assay [20] the target is Alpha-bungarotoxin (Bungarus multicinctus) (UniProt P60615). Kind of assay: compounds binding labelled alpha-BTX control protein – biochemical, small-molecule microarray, Alexa647 label, 635/667 nm fluorescence, artefact control for SMM control protein annotation, profiling panel (AID 1117). The note with it: alpha-BTX-A647 binding fluorescence, higher = more signal.
Chain of Alpha-bungarotoxin (Bungarus multicinctus) (P60615 whole entry, looked up): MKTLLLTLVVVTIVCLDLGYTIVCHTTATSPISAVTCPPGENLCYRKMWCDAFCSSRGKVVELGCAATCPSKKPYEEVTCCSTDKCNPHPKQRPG

Chain of Left-right determination factor 2 (Homo sapiens) (O00292 whole entry, looked up): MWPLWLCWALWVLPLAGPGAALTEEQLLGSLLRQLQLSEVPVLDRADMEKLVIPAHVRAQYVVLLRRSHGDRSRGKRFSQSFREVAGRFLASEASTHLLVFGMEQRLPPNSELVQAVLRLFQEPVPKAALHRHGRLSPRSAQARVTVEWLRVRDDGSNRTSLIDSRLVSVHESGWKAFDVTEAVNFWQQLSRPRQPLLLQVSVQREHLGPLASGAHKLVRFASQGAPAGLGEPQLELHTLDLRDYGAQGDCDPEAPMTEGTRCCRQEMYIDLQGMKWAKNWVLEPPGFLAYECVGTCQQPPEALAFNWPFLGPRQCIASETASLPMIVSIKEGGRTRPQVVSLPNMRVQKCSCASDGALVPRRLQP
Chain of Torsin-1A-interacting protein 1 (Homo sapiens) (Q5JTV8 whole entry, looked up): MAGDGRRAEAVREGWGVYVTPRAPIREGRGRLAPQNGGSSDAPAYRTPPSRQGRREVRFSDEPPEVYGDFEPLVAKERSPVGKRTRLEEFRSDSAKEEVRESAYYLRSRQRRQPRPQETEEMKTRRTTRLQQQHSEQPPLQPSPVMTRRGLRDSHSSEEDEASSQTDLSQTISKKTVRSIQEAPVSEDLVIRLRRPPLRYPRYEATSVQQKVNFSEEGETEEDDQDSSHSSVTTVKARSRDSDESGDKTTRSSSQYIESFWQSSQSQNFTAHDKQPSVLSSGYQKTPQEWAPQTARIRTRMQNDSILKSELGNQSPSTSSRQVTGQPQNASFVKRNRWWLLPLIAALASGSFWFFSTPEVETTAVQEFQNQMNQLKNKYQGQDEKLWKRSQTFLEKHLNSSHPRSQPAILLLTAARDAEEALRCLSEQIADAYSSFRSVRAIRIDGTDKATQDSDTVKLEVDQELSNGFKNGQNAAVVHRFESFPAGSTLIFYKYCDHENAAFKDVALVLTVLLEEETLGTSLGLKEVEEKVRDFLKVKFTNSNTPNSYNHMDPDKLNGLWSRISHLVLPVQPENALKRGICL
Chain of Epidermal growth factor receptor (Homo sapiens) (P00533 whole entry, looked up): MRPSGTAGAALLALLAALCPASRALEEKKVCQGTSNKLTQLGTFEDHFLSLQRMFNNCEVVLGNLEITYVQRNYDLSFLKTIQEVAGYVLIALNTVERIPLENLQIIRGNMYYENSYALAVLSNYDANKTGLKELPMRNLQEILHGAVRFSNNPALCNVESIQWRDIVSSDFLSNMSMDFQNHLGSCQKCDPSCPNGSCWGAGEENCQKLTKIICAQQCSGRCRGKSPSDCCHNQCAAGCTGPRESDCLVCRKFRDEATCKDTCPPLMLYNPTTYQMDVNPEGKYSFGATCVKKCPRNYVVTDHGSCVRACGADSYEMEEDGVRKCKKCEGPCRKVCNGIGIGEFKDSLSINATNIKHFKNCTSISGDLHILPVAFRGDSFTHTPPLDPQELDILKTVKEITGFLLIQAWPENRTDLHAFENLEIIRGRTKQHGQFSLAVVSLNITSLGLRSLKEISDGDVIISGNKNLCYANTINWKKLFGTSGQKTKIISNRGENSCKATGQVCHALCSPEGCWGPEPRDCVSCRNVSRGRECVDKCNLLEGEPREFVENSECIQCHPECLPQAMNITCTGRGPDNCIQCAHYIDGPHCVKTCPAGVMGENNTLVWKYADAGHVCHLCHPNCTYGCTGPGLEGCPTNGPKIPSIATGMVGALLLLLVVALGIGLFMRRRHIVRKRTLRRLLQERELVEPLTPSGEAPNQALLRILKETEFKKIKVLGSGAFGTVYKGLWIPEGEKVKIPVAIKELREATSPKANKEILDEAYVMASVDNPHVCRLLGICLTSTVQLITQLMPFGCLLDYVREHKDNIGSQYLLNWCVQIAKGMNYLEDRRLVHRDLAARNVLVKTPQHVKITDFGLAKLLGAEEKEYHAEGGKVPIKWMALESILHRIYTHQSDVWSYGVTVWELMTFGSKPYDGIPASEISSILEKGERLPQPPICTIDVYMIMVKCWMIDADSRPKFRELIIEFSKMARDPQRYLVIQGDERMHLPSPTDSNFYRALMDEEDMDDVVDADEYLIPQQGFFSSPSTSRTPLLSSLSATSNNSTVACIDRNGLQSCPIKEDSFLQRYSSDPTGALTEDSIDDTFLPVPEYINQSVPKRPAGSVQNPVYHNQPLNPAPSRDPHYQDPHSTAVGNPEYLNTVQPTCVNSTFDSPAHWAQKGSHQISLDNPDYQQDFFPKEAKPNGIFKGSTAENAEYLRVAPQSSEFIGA
Chain of Follistatin-related protein 3 (Homo sapiens) (O95633 whole entry, looked up): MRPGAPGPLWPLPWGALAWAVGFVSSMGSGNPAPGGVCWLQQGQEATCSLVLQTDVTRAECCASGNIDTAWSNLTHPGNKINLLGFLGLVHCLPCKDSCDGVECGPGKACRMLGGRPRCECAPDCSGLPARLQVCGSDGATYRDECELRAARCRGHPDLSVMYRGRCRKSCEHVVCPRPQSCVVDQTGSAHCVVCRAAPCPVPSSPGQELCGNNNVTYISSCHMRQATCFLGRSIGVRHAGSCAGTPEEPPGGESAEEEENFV
Chain of Dickkopf-related protein 1 (Homo sapiens) (O94907 whole entry, looked up): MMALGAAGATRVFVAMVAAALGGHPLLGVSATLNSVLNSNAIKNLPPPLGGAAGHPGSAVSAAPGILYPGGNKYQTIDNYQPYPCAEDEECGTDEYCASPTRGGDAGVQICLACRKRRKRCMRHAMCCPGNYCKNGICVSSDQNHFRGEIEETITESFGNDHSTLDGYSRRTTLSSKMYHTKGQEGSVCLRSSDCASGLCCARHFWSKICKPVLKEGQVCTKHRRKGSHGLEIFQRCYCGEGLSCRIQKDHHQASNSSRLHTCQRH
Chain of Fibroblast growth factor 10 (Homo sapiens) (O15520 whole entry, looked up): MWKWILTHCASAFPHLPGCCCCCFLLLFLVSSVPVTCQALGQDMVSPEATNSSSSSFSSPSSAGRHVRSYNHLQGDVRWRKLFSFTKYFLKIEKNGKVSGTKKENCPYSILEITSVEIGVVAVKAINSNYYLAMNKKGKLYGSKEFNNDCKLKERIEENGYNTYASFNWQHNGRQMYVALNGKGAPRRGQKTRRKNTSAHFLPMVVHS

Consider `C=CCC(OC(C)=O)[C@@H]1[C@@H](N(Cc2ccc(-c3ccccc3)cc2)C(=O)c2ccc(-c3ccccc3)cc2)c2cc(OCCCO)ccc2N1C(=O)c1ccc(-c2ccccc2)cc1` (stereo not given in full), for which the composite z-score is -0.104 in assay [1]; 0.603 in [2]; 0.672 in assay [3]; -0.132 in [5]; -0.0347 in assay [6]; -0.137 in assay [7]. In addition, the composite z-score was 0.145 in assay [8]; -0.141 in assay [9]; 1.11 in assay [10]; -0.172 in assay [11]; 0.337 in assay [13]; 0.681 in assay [14]. Further, the composite z-score in assay [15] was 0.92; in assay [16] it was -0.11; in assay [17] it was -0.324; in assay [18] it was 0.347; in assay [19], 0.315; in assay [20] it was 0.459. The z-score was -1.34 (inactive) in assay [4] and 0.967 in [12].
`O=C1c2ccccc2C(=O)c2cc([C@H]3Oc4ccccc4S(=O)(=O)N4CCC[C@@H]34)ccc21`: the composite z-score in [1] is -1.12; in assay [2] it was -0.108; in assay [3], 0.461; in assay [5], -0.439; in assay [6], -0.896; in [7], -0.727. Moreover, the composite z-score in [8] is -1.02; in assay [9] it was 0.11; in [10] it was 1.09; in assay [11], -1.1; in assay [13], -0.148; in assay [14], -0.94. The composite z-score in [15] was 0.812; in [16], -0.16; in assay [17], -0.214; in assay [18], 0.0431; in [19], -0.749; in assay [20], -0.744. Moreover, the z-score in assay [4] is -0.833 (inactive); in assay [12], -2.
For `[N-]=[N+]=Nc1ccccc1[C@H]1OC(c2ccc(OCCCO)cc2)=N[C@@]1(Cc1ccccc1)C(N)=O`, the composite z-score in [1] worked out at 0.929; in [2], 1.46; in assay [3], 1.23; in [5] it was 1.09; in assay [6] it was 1.28; in assay [7], 0.13. Moreover, the composite z-score was found to be 1.09 in assay [8]; 0.0868 in assay [9]; 1.43 in assay [10]; 1.33 in [11]; 0.172 in assay [13]; 2.26 in [14]. In addition, the composite z-score in [15] came out at 1.12; in [16], 0.0998; in assay [17], 1.03; in [18], 0.489; in assay [19], 1.12; in [20] it was 3.09. The z-score is -1.86 (inactive) in assay [4] and -0.742 in assay [12].
Consider `COc1ccc([Si](C)(C)[C@H]2[C@H](CC(=O)N(CCO)Cc3ccccc3)O[C@@]3(C(=O)N(Cc4cccc(N5C(=O)COc6ccccc65)c4)c4ccccc43)[C@@H]2C)cc1`, for which the composite z-score was 1.29 in [1]; -0.209 in assay [2]; 0.202 in assay [3]; 0.963 in assay [5]; 0.183 in [6]; 0.456 in assay [7]. Also, the composite z-score in assay [8] was 0.628; in assay [9] it was 0.506; in [10], 0.702; in assay [11], -0.591; in [13] it was 0.962; in assay [14], -0.13. Besides, the composite z-score is -0.408 in assay [15]; -0.203 in assay [16]; 0.564 in [17]; 0.389 in assay [18]; 0.836 in [19]; 1.57 in assay [20]. Moreover, the z-score was -2.08 (inactive) in assay [4] and -3.88 in [12].
In the case of `C=CCN1C(=O)[C@@]2(O[C@@H](CCO)[C@H]([Si](C)(C)c3ccc(OC)cc3)[C@H]2C)c2cc(N(C=O)c3ccccc3)ccc21`, the composite z-score in assay [1] was 0.592; in assay [2], 0.235; in [3] it was 0.453; in assay [5], 0.341; in [6], -0.0443; in [7], -0.131. Moreover, the composite z-score in [8] is 0.131; in [9], 0.0733; in [10], 1.01; in assay [11], 0.192; in [13], 0.0105; in [14] it was 0.905. The composite z-score in [15] was 1.06; in assay [16], -0.0643; in [17], -0.138; in [18], 0.238; in [19], 0.473; in assay [20], 0.37. Further, the z-score in [4] was -3.43 (inactive); in assay [12], -5.12.
